Assay outcomes: PubChem BioAssay, several laboratories
Hits are enriched below; roughly 3.6% of the tested compounds scored in any of these assays.
BoNT-A LC inh2: inhibitors of Botulinum neurotoxin A light chain protease | multiplex microsphere protease substrate cleavage, flow cytometry | inhibition, % at 10 µM | hit rate 0.17% among 360,000; also: plate controls were buffer without enzyme for full effect and enzyme alone for no effect
MazF activator: activators of E. coli MazEF toxin-antitoxin RNase; FAM/BHQ RNA-DNA oligo cleavage fluorescence, 5 h; hit rate 0.32% among 350,000; activation, % at 20 µM; P0AE70; AID 504720; in the data active = activation above about 50%
Target sequence (P0AE70 whole entry, looked up): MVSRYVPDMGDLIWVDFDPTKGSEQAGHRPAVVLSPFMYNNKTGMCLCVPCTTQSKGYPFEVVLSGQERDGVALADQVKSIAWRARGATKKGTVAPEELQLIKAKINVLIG
Anthrax LF inh2: anthrax lethal factor protease inhibition | hit rate 0.12% among 360,000 | inhibition, % at 10 µM | AID 588501 | multiplex microsphere protease cleavage assay, LF | P15917; also: plate controls were buffer without enzyme for full effect and enzyme alone for no effect
BoNT-F LC inh: blocks Botulinum neurotoxin F light chain protease; inhibition, % at 10 µM; Multiplex microsphere protease cleavage assay, flow cytometry; AID 588497; hit rate 0.22% among 360,000; in the data active = inhibition above about 35%, passing the limit was not always enough; inconclusive = no clear call, values can overlap the other calls; also: plate controls were buffer without enzyme for full effect and enzyme alone for no effect
Autofluor counter: compound fluorescence in toxin protease inhibitor counterscreen. hit rate 3.1% among 360,000. fluorescence intensity (no concentration beside the values). compound autofluorescence counterscreen, microsphere flow cytometry; hits give high values; in the data active = fluorescence intensity above about 16000; inconclusive = no clear call, values can overlap the other calls
Active calls of the source: *; ? = inconclusive; . = no result shown. Rule as the data show it, unless noted: active = inhibition above about 30%; inconclusive = no clear call, values can overlap the other calls; inactive = below that.

SMILES | BoNT-A LC inh2 | MazF activator | Anthrax LF inh2 | BoNT-F LC inh | Autofluor counter
CCCS(=O)(=O)NC(=O)C1(C)CCCN(C(=O)c2cc(OC)ccc2Br)C1 (stereo not given) | 0 | . | 6 | -3 | 3968
Cc1ccc(C2=N/C(=C\c3ccc(F)cc3)C(=O)N2)cc1 | 0 | 17 | -1 | 6 | 6723
COC(=O)c1ccccc1NC(=O)C(=O)NCC1CCCO1 (stereo not given) | 1 | 1 | -2 | -2 | 2156
CC1(Cc2ccc(OC(F)(F)F)cc2)C(=O)Nc2ccc(OC(F)(F)F)cc21 (stereo not given) | -1 | . | 4 | -4 | 3780
O=C(c1sc2ccccc2c1Cl)N1CCC2(CC1)OCCO2 | ? | -2 | -3 | -6 | 21877*
Cn1c(=O)c2c(nc(NCCCN3CCOCC3)n2Cc2cccc(Cl)c2)n(C)c1=O | 2 | -2 | -1 | 6 | 22276*
COc1ccc(N=Nc2ccc3ccccc3c2)c(O)c1 | 2 | 44 | 3 | 0 | 2930
CC(C)[C@H](NS(=O)(=O)c1cccc(C(F)(F)F)c1)C(=O)OCC(=O)NC(=O)NCc1ccco1 | . | 1 | . | . | .
CCN1/C(=C/C(C)=O)Sc2ccc(OC)cc21 | 0 | 1 | -2 | 7 | 3702
O=C(CCCN1C(=O)C2CC=CCC2C1=O)Nc1ccccc1F (stereo not given) | 0 | 8 | -1 | 7 | 6123
Cc1ccc(-n2c(SCC(=O)N3CCCc4ccccc43)nnc2-c2cccnc2)c(C)c1 | 7 | -5 | 10 | 24 | 26671*
Cc1c(NC(=O)COC(=O)c2ccc(O)cc2)c(=O)n(-c2ccccc2)n1C | -3 | -9 | -1 | -8 | 5745
Cc1ccc(Sc2c([N+](=O)[O-])ncn2C)cc1 | 2 | -7 | -8 | 2 | 15373
Cc1ccc(Cl)cc1NC(=O)CNC(=O)N1CC(=O)Nc2ccccc21 | 2 | 1 | -1 | 12 | 5573
COC(=O)c1cc(Cl)c(NC(=O)/C=C/c2ccc(OC)c(OC)c2)cc1OC | 0 | 5 | -4 | -9 | 11349
O=C(Cn1cc([N+](=O)[O-])cn1)Nc1ccn(Cc2c(F)c(F)c(F)c(F)c2F)n1 | 0 | -12 | -1 | -1 | 22598*
Cc1cc(C)c2nc(SCC(=O)Nc3cc(C)on3)c(C#N)cc2c1 | -3 | 59* | 1 | -6 | 5459
Cc1cccn2c(=O)c(C=O)c(N3CC(C)OC(C)C3)nc12 (stereo not given) | 0 | 13 | -5 | -1 | 3926
CCCCn1c(SCC(=O)Nc2nnc(CC)s2)nc2ccccc2c1=O | ? | 9 | 0 | 1 | 22336*
CNC(=O)COC(=O)c1cc(=O)[nH]c2ccccc12 | 0 | 3 | 0 | -2 | 23831*
COc1ccc(-c2ccnc3nc(Sc4ncc(C(F)(F)F)cc4Cl)nn23)cc1 | -2 | -7 | 0 | -5 | 20277*
COC(=O)[C@H](CCSC)NC(=O)NCCC1=CCCCC1 | 0 | 0 | -1 | -2 | 11220
Cc1ccc(NC(=O)C2(C)CCN2C(=O)CC(c2ccccc2)c2ccccc2)cc1 (stereo not given) | 0 | . | -6 | -3 | 3978
COc1cc(NC(=S)NC(C)=O)ccc1NC(=O)C(C)C | -3 | 0 | -2 | -4 | 16967*
COc1cc(C)c(Cl)cc1S(=O)(=O)NCCN1CCOCC1 | -3 | 3 | -3 | -2 | 23984*
SMILES | BoNT-A LC inh2 | MazF activator | Anthrax LF inh2 | BoNT-F LC inh | Autofluor counter
COc1ccc(C2CC(C(F)(F)F)n3nc(C(N)=O)c(Cl)c3N2)cc1OC (stereo not given) | -2 | 3 | -6 | 1 | 20210*
CCc1nc2c(OCCOC)cccn2c1N(C)C(=O)c1ccco1 | 0 | . | -7 | -6 | 3764
CCC(=O)Nc1cc(SCCO)cc([N+](=O)[O-])c1 | -2 | -4 | -2 | -1 | 16916*
O=C(Nc1ccc(F)cc1)NC1CCN(Cc2nnnn2Cc2ccco2)CC1 | ? | 0 | -2 | 0 | 22240*
CCc1ccc(Nc2n[n+](-c3ccccc3)c(-c3ccc(N(CC)CC)cc3)s2)cc1 | 23 | -70 | 19 | -27 | 19557*
Cc1ccc(S(=O)(=O)N(C)Cc2cc3ccccc3[nH]c2=O)cc1 | 0 | 2 | -9 | -2 | 22031*
Cc1ccc(C)c(CN2C(=O)C3(OCCCO3)c3ccccc32)c1 | -1 | 1 | -3 | -2 | 23436*
Cc1ccc(Cn2cc(CN3CC(N4CCSCC4)CS3(=O)=O)nn2)cc1 (stereo not given) | 0 | . | 8 | 2 | 6023
CCOC(=O)C1CCN(C(=O)C2CCN(S(=O)(=O)c3cc(Cl)ccc3OCC)CC2)CC1 | 3 | -1 | -4 | 13 | 5014
O=C(NCCS(=O)(=O)NCc1ccccc1Cl)c1ccccc1 | -2 | 2 | -3 | 4 | 5868
CN(c1ccccc1C(=O)O)S(C)(=O)=O | 4 | 3 | -3 | 4 | 18576*
COc1ccc(OC)c(NC(=O)CSc2ccc(-c3cccnc3)nn2)c1 | 0 | 0 | 2 | 7 | 5561
CCCCC(=O)Nc1cccc(NC(=O)c2ccc(Br)cc2)c1 | -2 | 1 | 0 | -4 | 24448*
CC(=O)Nc1cccc(-c2cccc3nccn23)c1 | 0 | . | -4 | 5 | 3463
CC(C)c1ccc(OCC(=O)NC(Cc2c[nH]c3ccccc23)C(=O)O)cc1 (stereo not given) | 0 | 7 | 1 | -1 | 4598
COc1ccc(-c2c(=O)n(OC)c3ccccc3[n+]2[O-])cc1OC | -1 | -23 | 16 | -10 | 2971
O=C(CSc1nc(-c2ccco2)cc(C(F)(F)F)n1)Nc1ccc2c(c1)CCC2 | 2 | 6 | -1 | 10 | 3453
Cc1ccc2[nH]c(=O)c3cc(C(=O)NCCC(C)C)sc3c2c1 | 0 | -27 | -9 | 41* | 3817
CCOC(=O)c1ccc(-c2ccc(/C=N/NC(=O)Cc3nnc(N)s3)o2)cc1 | 0 | 4 | -4 | -2 | 4203
O=C(COC(=O)/C=C/c1ccc([N+](=O)[O-])cc1)NNC(=O)c1ccccc1 | 0 | 0 | -4 | -5 | 4195
Cc1ccccc1OCC(=O)OCC(=O)Nc1cc(S(C)(=O)=O)ccc1Cl | -1 | 1 | 7 | -5 | 4527
COc1ccc(Cl)cc1NC(=O)CN(C)C(=O)CCC(=O)c1cc(C)sc1C | . | -7 | . | . | .
CO/N=C(\c1ccccc1)c1cccnc1 | 0 | -1 | -1 | 56* | 4201
Cn1c(CN2CCCCC2)nc2cc(NC(=O)c3ccccc3Cl)ccc21 | -2 | -9 | -2 | -4 | 20760*
COCCn1c(SCC(=O)Nc2sc(C)c(C)c2C#N)nnc1-c1ccc(OC)cc1 | -1 | -11 | -2 | 1 | 22774*
